# Measurements reported in PubChem BioAssay (NCATS).
# Where “and” joins values, the source holds several entries; their conditions need not be identical. Identical values can stand only once. Records with an inconclusive call do not appear. Some structures have more than one record in an assay (separate samples or runs), and their calls can disagree. Unmarked numbers belong to inactive results. Calls of active or inactive are those of the source. Calls follow the shape of the dose curve; as a rule, active = well fitted curve in the direction sought with a large enough effect; inconclusive = small, poorly fitted or top-dose-only effect, or another doubt; inactive = no such curve, though single readings can be large; an effect the other way counts as inactive or inconclusive.
# Columns and labels:
# Tov-21-G = assay: Primary qHTS to identify gynecologic anti-cancer compounds using libraries of approved drugs and bioactive compounds (AID 1345084); conditions: Gynecologic cancer cell panel viability, ATPlite luminescence, 48 h; series mostly up to 57.5 µM; also: nearly all actives have a fitted effect of over 55% in size
# Outline: (§1)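 Five-concentration response, 48 h; readout is ATP-driven luciferase luminescence.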
# Tov112D = assay: as above; conditions: Gynecologic cancer cell panel viability, ATPlite luminescence, 48 h; series mostly up to 57.5 µM
# Outline: as §1
# [1] = Drug repurposing screens with cells derived from glioblastoma tumor samples (AID 1345199); conditions: GBM patient neurospheres viability, ATP luminescence, 48 h; also: nearly all actives have a fitted effect of over 40% in size
# Outline: (§2)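 Primary testing used CD133+ neurospheres from four GBM patients, seven concentrations, 48 h exposure and ATP-based viability; confirmation added three slower-growing patient lines.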
# astro = assay: as above; conditions: viability, ATP luminescence, 48 h; series mostly up to 45.9 µM
# Outline: as §2
# [2] = at 45.9 µM (top of the series), tumour line B
# [3] = at 45.9 µM (top of the series), tumour line D
# [4] = at 46 µM (top of the series), tumour line A
# [5] = at 46.1 µM (top of the series), tumour line C
# [6] = at 20 µM (top of the series), tumour line C
# [7] = at 21.2 µM (top of the series), tumour line B
# [8] = at 21.2 µM (top of the series), tumour line D
# [9] = at 21.3 µM (top of the series), tumour line A
# % is scaled to controls: 0 for no effect and ±100 for the full control effect; potency is read from the fitted curve at half-maximal effect.
smiles,measurement,setting,value
C=Cc1c(C)c2cc3[nH]c(cc4nc(cc5nc(cc1[nH]2)C(C)=C5CCC(=O)O)C(CCC(=O)O)=C4C)c(C)c3C=C,Potency,Tov-21-G,inactive
same,Potency,Tov112D,inactive
same,"activity, negative = cell killing",[1]; [2],-11.3%
same,"activity, negative = cell killing",[1]; [3],-20.2%
same,"activity, negative = cell killing",[1]; [4],-14%
same,"activity, negative = cell killing",[1]; [5],-7.06%
same,Potency,astro,inactive
O=c1[nH]cnc2c1ncn2[C@@H]1O[C@H](CO)[C@@H](O)[C@H]1O,Potency,Tov-21-G,inactive
same,Potency,Tov112D,inactive
same,"activity, negative = cell killing",[1]; [2],9.46%
same,"activity, negative = cell killing",[1]; [3],-5.06%
same,"activity, negative = cell killing",[1]; [4],7.03%
same,"activity, negative = cell killing",[1]; [5],2.71%
same,Potency,astro,inactive
CC1=C(C/C=C(\C)CCC[C@H](C)CCC[C@H](C)CCCC(C)C)C(=O)c2ccccc2C1=O,Potency,Tov-21-G,inactive
same,Potency,Tov112D,inactive
same,"activity, negative = cell killing",[1]; [5],-10.9%
same,Potency,[1]; tumour line A,11.2 µM (active)
O=C1Nc2ccc(Cl)cc2[C@@](C#CC2CC2)(C(F)(F)F)O1,Potency,Tov-21-G,inactive
same,Potency,Tov112D,inactive
same,"activity, negative = cell killing",[1]; [2],-20.8%
same,"activity, negative = cell killing",[1]; [5],-5.83%
same,Potency,[1]; tumour line A,17.8 µM (active)
CCCn1cnc2c1c(=O)n(CCCCC(C)=O)c(=O)n2C,Potency,Tov-21-G,inactive
same,Potency,Tov112D,inactive
same,"activity, negative = cell killing",[1]; [2],-7.91%
same,"activity, negative = cell killing",[1]; [3],-10.9%
same,"activity, negative = cell killing",[1]; [4],-20.8%
same,"activity, negative = cell killing",[1]; [5],14.2%
same,Potency,astro,inactive
CN(N=O)C(=O)N[C@@H]1[C@@H](O)[C@H](O)[C@@H](CO)O[C@@H]1O,Potency,Tov-21-G,inactive
same,Potency,Tov112D,inactive
same,"activity, negative = cell killing",[1]; [6],-1.98%
same,"activity, negative = cell killing",[1]; [7],-12%
same,"activity, negative = cell killing",[1]; [8],1.48%
same,"activity, negative = cell killing",[1]; [9],-15.9%
same,Potency,astro,inactive
CCC(=O)c1ccc(O)cc1,Potency,Tov-21-G,inactive
same,Potency,Tov112D,inactive
same,"activity, negative = cell killing",[1]; [2],-5.56%
same,"activity, negative = cell killing",[1]; [3],-10.1%
same,"activity, negative = cell killing",[1]; [4],-28.1%
same,"activity, negative = cell killing",[1]; [5],-21.6%
same,Potency,astro,inactive
CCN(CC)CCOC(=O)C1(C2CCCCC2)CCCCC1,Potency,Tov-21-G,inactive
same,Potency,Tov112D,inactive
NC(N)=NCCC[C@H](N)C(=O)O,"activity change, negative = cytotoxicity",Tov-21-G,-4.36% [at 6.55 µM]
same,"activity change, negative = cytotoxicity",Tov112D,4.12% [at 6.55 µM]
same,"activity, negative = cell killing",[1]; [2],-14.6%
same,"activity, negative = cell killing",[1]; [3],-0.948%
same,"activity, negative = cell killing",[1]; [4],-22.1%
same,"activity, negative = cell killing",[1]; [5],18.8%
same,Potency,astro,inactive
N[C@@H](CSCCCO)C(=O)O,Potency,Tov-21-G,inactive
same,Potency,Tov112D,inactive
same,"activity, negative = cell killing",[1]; [2],0.365%
same,"activity, negative = cell killing",[1]; [3],-10%
same,"activity, negative = cell killing",[1]; [4],-27%
same,"activity, negative = cell killing",[1]; [5],-8.48%
same,Potency,astro,inactive
CC1CC(OC(=O)C(O)c2ccccc2)CC(C)(C)N1C (stereo not drawn),Potency,Tov-21-G,inactive
same,Potency,Tov112D,inactive
same,"activity, negative = cell killing",[1]; [6],14.2%
same,"activity, negative = cell killing",[1]; [7],1.64%
same,"activity, negative = cell killing",[1]; [8],-6.11%
same,"activity, negative = cell killing",[1]; [2],-1.01%
same,"activity, negative = cell killing",[1]; [3],1.15%
same,"activity, negative = cell killing",[1]; [4],-25.8%
same,"activity, negative = cell killing",[1]; [5],-11%
same,Potency,astro,inactive
O=C1OC(OC(=O)c2cccnc2Nc2cccc(C(F)(F)F)c2)c2ccccc21 (stereo not drawn),Potency,Tov-21-G,inactive
same,Potency,Tov112D,inactive
same,"activity, negative = cell killing",[1]; [2],-18.8%
same,"activity, negative = cell killing",[1]; [3],3.71%
CC1=C(/C=C/C(C)=C/C=C/C(C)=C/C(=O)O)C(C)(C)CCC1,Potency,Tov-21-G,inactive
same,Potency,Tov112D,inactive
same,"activity, negative = cell killing",[1]; [2],-21.7%
same,"activity, negative = cell killing",[1]; [3],-18.7%
same,"activity, negative = cell killing",[1]; [5],-15.9%
CC[N+](CC)(CC)CCOc1ccc(/C=C/c2ccccc2)cc1,Potency,Tov-21-G,25.1 µM (active)
OC[C@H]1O[C@@H](O[C@@H]2[C@@H](CO)O[C@](O)(CO)[C@H]2O)[C@H](O)[C@@H](O)[C@H]1O,Potency,Tov-21-G,inactive
same,Potency,Tov112D,inactive
same,"activity, negative = cell killing",[1]; [2],-1.82%
same,"activity, negative = cell killing",[1]; [3],8.93%
same,"activity, negative = cell killing",[1]; [4],-20.9%
same,"activity, negative = cell killing",[1]; [5],-24.2%
same,Potency,astro,inactive
Nc1ccc(S(=O)(=O)Nc2ccc(Cl)nn2)cc1,Potency,Tov-21-G,inactive
same,Potency,Tov112D,inactive
same,"activity, negative = cell killing",[1]; [6],-15.3%
same,"activity, negative = cell killing",[1]; [7],-15.4%
same,"activity, negative = cell killing",[1]; [8],-6%
same,"activity, negative = cell killing",[1]; [9],-27.3%
same,"activity, negative = cell killing",[1]; [2],-5.57%
same,"activity, negative = cell killing",[1]; [3],-3.89%
same,"activity, negative = cell killing",[1]; [5],-7.4%
same,Potency,astro,inactive
Cn1c(=O)c2c(ncn2CC2OCCO2)n(C)c1=O,Potency,Tov-21-G,inactive
same,Potency,Tov112D,inactive
same,"activity, negative = cell killing",[1]; [2],-0.596%
same,"activity, negative = cell killing",[1]; [3],-3.46%
same,"activity, negative = cell killing",[1]; [4],-20.3%
same,"activity, negative = cell killing",[1]; [5],-4.14%
same,Potency,astro,inactive
CC(C)(C)C(=O)C(Oc1ccc(Cl)cc1)n1ccnc1 (stereo not drawn),Potency,Tov-21-G,inactive
same,Potency,Tov112D,inactive
same,"activity, negative = cell killing",[1]; [2],-7.03%
same,"activity, negative = cell killing",[1]; [3],-26.6%
same,"activity, negative = cell killing",[1]; [5],-0.0869%
same,Potency,[1]; tumour line A,12.6 µM (active)
same,Potency,astro,inactive
CC/C=C(\C(=O)N[C@@H]1C(=O)N2C(C(=O)OCOC(=O)C(C)(C)C)=C(COC(N)=O)CS[C@H]12)c1csc(N)n1,Potency,Tov-21-G,inactive
same,Potency,Tov112D,inactive
same,"activity, negative = cell killing",[1]; [2],-9.61% and -1.73%
same,"activity, negative = cell killing",[1]; [3],-14.3% and 0.361%
same,"activity, negative = cell killing",[1]; [5],-12.1% and -5.64%
same,Potency,[1]; tumour line A,17.8 µM (active)
same,Potency,astro,inactive
